Each structure is given as a SMILES string. About 83,000 compounds went through this panel and 20% of them were active in at least one assay; those are over-represented in the sample as a whole.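 Growth was measured after 48 h exposure to one concentration of compound in 96-well plates. Values under 10 count as active.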 Unmarked numbers belong to inactive results. Active and inactive are the calls of the source.

The record followed here is PubChem BioAssay (NCI).

Some test systems named below: SR leukemia; RPMI-8226 leukemia; OVCAR-8 ovarian; OVCAR-5 ovarian; OVCAR-4 ovarian; SK-OV-3 ovarian; IGROV1 ovarian; OVCAR-3 ovarian; HS 578T breast; NCI/ADR-RES ovarian; T-47D breast; BT-549 breast; SW-620 colon; MCF7 breast; HCT-116 colon; HCC-2998 colon; KM12 colon; MDA-MB-435 melanoma.
Holding throughout (assay): NCI-60 one-dose screen, 48 h (100 = growth as untreated, 0 = no growth, -100 = all killed)
What all share (conditions): 10 µM unless noted

Take `COc1ccc(/C=C/C(=O)CCC(=O)O)cc1OC`: the growth is 98.5% in the test on SR leukemia; 105% with RPMI-8226 leukemia; 109% in the test with OVCAR-8 ovarian; 95.4% in the test with OVCAR-5 ovarian; 99% with OVCAR-4 ovarian; 91% with SK-OV-3 ovarian. Besides, the growth with IGROV1 ovarian is 108%; with OVCAR-3 ovarian, 109%; in the test on HS 578T breast it was 105%; in the test on NCI/ADR-RES ovarian it was 111%; in the test on T-47D breast, 93.1%; in the test with BT-549 breast it was 109%. The growth with SW-620 colon was 105%; in the test with MCF7 breast, 97.1%; with HCT-116 colon, 104%; with HCC-2998 colon, 125%; with KM12 colon it was 103%.
Turning to `ClC1(Cl)C2CCCCCCC21` (stereo unspecified), the growth in the test with SR leukemia is 108%; in the test with RPMI-8226 leukemia it was 106%; in the test with OVCAR-8 ovarian, 123%; with OVCAR-5 ovarian, 116%; with OVCAR-4 ovarian, 109%; in the test with SK-OV-3 ovarian, 118%. The growth is 107% in the test with IGROV1 ovarian; 120% in the test on OVCAR-3 ovarian; 91.8% in the test on HS 578T breast; 108% in the test on T-47D breast; 101% with BT-549 breast; 104% with MDA-MB-435 melanoma. Also, the growth was 107% in the test with SW-620 colon, 98.5% with MCF7 breast, 110% in the test with HCT-116 colon and 114% in the test on HCC-2998 colon.
In the case of `CCN(CC)C(=O)O/N=C(/C)c1ccccc1`, the growth in the test on SR leukemia is 104%; with RPMI-8226 leukemia, 105%; in the test on OVCAR-8 ovarian, 93.3%; with OVCAR-5 ovarian, 103%; in the test on OVCAR-4 ovarian it was 80.7%; with SK-OV-3 ovarian, 111%. Besides, the growth in the test on IGROV1 ovarian was 126%; in the test with OVCAR-3 ovarian, 109%; in the test on HS 578T breast, 123%; in the test on NCI/ADR-RES ovarian it was 103%; with T-47D breast, 110%; in the test on MDA-MB-435 melanoma, 104%. Moreover, the growth with SW-620 colon was 106%; in the test with MCF7 breast, 97.1%; in the test on HCT-116 colon, 104%; with HCC-2998 colon it was 104%; in the test on KM12 colon, 102%.
For `CCOC(=O)Cn1c(-c2nonc2NC(=O)c2ccccc2F)nc2ccccc21`, the growth in the test with SR leukemia is 10.8%; in the test with RPMI-8226 leukemia, 40.6%; with OVCAR-8 ovarian, 38.8%; in the test with OVCAR-5 ovarian, 75%; with OVCAR-4 ovarian it was 90.8%; in the test on SK-OV-3 ovarian, 75%. Also, the growth in the test with IGROV1 ovarian was 46.3%; in the test on OVCAR-3 ovarian, 56.7%; in the test on HS 578T breast, 73.1%; with NCI/ADR-RES ovarian, 55.7%; in the test on T-47D breast, 75.6%; with MDA-MB-435 melanoma, 49.3%. In addition, the growth in the test with SW-620 colon was 38.5%; in the test with MCF7 breast, 37%; with HCT-116 colon, 22.9%; in the test with HCC-2998 colon, 33.3%; in the test on KM12 colon it was 41.1%.
`COC1(OC)C2(Cl)CCC1(Cl)C(Cl)=C2Cl`: the growth was 98.6% with SR leukemia; 103% in the test on RPMI-8226 leukemia; 94.6% in the test with OVCAR-8 ovarian; 105% in the test with OVCAR-5 ovarian; 103% in the test with OVCAR-4 ovarian; 104% in the test on SK-OV-3 ovarian. Also, the growth with IGROV1 ovarian was 106%; in the test on OVCAR-3 ovarian, 112%; in the test on HS 578T breast, 99.9%; with T-47D breast it was 98.3%; in the test with BT-549 breast, 117%; in the test with MDA-MB-435 melanoma, 99.9%. The growth is 120% in the test with SW-620 colon; 98% in the test on MCF7 breast; 105% in the test on HCT-116 colon; 103% in the test on HCC-2998 colon; 106% with KM12 colon.
Consider `Oc1c(C(Nc2ccccc2Br)c2ccccc2)ccc2cccnc12` (stereo unspecified), for which the growth is 1.95% (active) in the test on SR leukemia; 45.8% in the test with RPMI-8226 leukemia; 23.5% in the test on OVCAR-8 ovarian; 44.5% in the test with OVCAR-5 ovarian; 31.4% with OVCAR-4 ovarian; 35.2% in the test with SK-OV-3 ovarian. In addition, the growth in the test with IGROV1 ovarian was 20.1%; with OVCAR-3 ovarian, 32.8%; in the test with HS 578T breast, 59.2%; in the test with NCI/ADR-RES ovarian, 2.07% (active); with BT-549 breast it was 28.3%; with MDA-MB-435 melanoma it was 35.7%. Besides, the growth with SW-620 colon is 33.7%; in the test on MCF7 breast, 21%; in the test on HCT-116 colon, 20%; in the test on HCC-2998 colon, 30.1%; with KM12 colon it was 32.3%.
Turning to `C=C1C(=O)O[C@H]2[C@H]1CC/C(COC(=O)N[C@@H](Cc1c[nH]c3ccccc13)C(=O)OC)=C\CC[C@@]1(C)O[C@@H]21`, the growth in the test on SR leukemia was 3.24% (active); in the test with RPMI-8226 leukemia, -14.2% (active); with OVCAR-8 ovarian it was 37.1%; in the test on OVCAR-5 ovarian, 66%; in the test on OVCAR-4 ovarian it was 72.2%; with SK-OV-3 ovarian it was 78.8%. Further, the growth in the test with IGROV1 ovarian was 0.0104% (active); in the test with OVCAR-3 ovarian it was -40.3% (active); in the test with HS 578T breast it was 77.8%; in the test with NCI/ADR-RES ovarian, 88.2%; with BT-549 breast it was 45.3%; in the test with MDA-MB-435 melanoma, 49.1%. Besides, the growth in the test on SW-620 colon is -6.63% (active); in the test with MCF7 breast, 11.7%; in the test with HCT-116 colon, -78% (active); in the test with HCC-2998 colon, 82.4%.
Take `CC(C)(C)[Si](C)(C)OC1[C@@H](CNC(N)=O)O[C@@H](n2cnc3c(NC(=O)Nc4ccccc4)ncnc32)[C@H]1O[Si](C)(C)C(C)(C)C` (stereo partly specified): the growth in the test with SR leukemia is 6.81% (active); with RPMI-8226 leukemia, 47.6%; with OVCAR-8 ovarian, 59.9%; in the test with OVCAR-5 ovarian, 82.5%; in the test on OVCAR-4 ovarian, 50.3%; in the test with SK-OV-3 ovarian, 93.6%. Moreover, the growth in the test with IGROV1 ovarian was 56.1%; in the test with OVCAR-3 ovarian it was 61.1%; in the test with HS 578T breast, 58.7%; in the test with NCI/ADR-RES ovarian, 58.5%; in the test with BT-549 breast it was 80.1%; with MDA-MB-435 melanoma, 53%. Besides, the growth in the test on SW-620 colon is 62%; in the test with MCF7 breast it was 17.9%; with HCT-116 colon it was 0.343% (active); in the test with HCC-2998 colon, 19%; in the test with KM12 colon, 48.9%.
Turning to `CC(=O)Nc1ccc(/C=N/N2CCCCCC2)cc1`, the growth is 96.2% in the test on SR leukemia; 116% in the test with RPMI-8226 leukemia; 101% in the test with OVCAR-8 ovarian; 96.7% in the test with OVCAR-5 ovarian; 99.1% in the test on OVCAR-4 ovarian; 99.9% with SK-OV-3 ovarian. Also, the growth was 111% in the test on IGROV1 ovarian; 99.4% in the test with OVCAR-3 ovarian; 96.3% in the test on HS 578T breast; 103% in the test on NCI/ADR-RES ovarian; 91.5% in the test on BT-549 breast; 95.6% with MDA-MB-435 melanoma. Also, the growth was 100% in the test with SW-620 colon; 92.2% in the test with MCF7 breast; 99.5% in the test with HCT-116 colon; 109% in the test with HCC-2998 colon; 97.8% in the test on KM12 colon.
